# Measured values as given in PubChem BioAssay AID2796 (The Scripps Research Institute Molecular Screening Center, 2010).
# Hit rate of the full screen: of about 320,000 compounds, about 8,000 (2.5%) were called active. This excerpt belongs to a sample that is enriched for actives. Values without a mark were called inactive. No stated cut-off is given here; in the data, active means activation above about 47%; inactive means the rest.
# Biological target: Aryl hydrocarbon receptor (Homo sapiens) (UniProt P35869)
# Assay: AHR activators, primary screen, cell-based, luminescence, luciferase reporter, human (AID 2796);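 further: 0% = vehicle wells and 100% = reference agonist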
# Settings: AHR-responsive luciferase reporter cells, at 5 µM, stronger effect = higher value
# Sequence of Aryl hydrocarbon receptor (Homo sapiens) (P35869 whole entry, looked up): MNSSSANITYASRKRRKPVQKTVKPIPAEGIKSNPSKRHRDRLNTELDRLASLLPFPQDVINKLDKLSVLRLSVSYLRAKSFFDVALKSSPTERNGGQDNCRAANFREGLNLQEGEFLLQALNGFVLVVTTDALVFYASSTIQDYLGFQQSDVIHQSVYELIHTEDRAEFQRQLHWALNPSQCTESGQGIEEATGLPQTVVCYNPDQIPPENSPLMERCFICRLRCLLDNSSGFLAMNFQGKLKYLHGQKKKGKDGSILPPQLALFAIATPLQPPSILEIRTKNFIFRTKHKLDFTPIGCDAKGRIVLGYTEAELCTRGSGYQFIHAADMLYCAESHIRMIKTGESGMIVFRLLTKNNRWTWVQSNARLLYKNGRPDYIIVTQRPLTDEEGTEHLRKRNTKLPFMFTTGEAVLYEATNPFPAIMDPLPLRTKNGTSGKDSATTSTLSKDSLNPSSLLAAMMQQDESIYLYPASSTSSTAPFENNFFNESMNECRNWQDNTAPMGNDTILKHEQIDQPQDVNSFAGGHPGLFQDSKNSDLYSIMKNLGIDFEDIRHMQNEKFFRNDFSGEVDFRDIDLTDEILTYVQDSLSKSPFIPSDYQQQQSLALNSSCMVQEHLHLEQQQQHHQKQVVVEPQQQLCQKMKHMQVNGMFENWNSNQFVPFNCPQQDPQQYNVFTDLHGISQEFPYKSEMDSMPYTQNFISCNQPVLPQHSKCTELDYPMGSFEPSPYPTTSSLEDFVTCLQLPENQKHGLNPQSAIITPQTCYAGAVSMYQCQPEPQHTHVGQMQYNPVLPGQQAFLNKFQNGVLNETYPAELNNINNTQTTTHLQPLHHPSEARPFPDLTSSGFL
row,Compound,activation
1,COc1ccc(OCC(=O)Nc2cc(C)c(Cl)cc2OC)c([N+](=O)[O-])c1,3.52%
2,CCOCCCNC(=O)C(NC(=O)CNC(=O)c1ccccc1)c1ccc(C)cc1 (stereo not given),0.56%
3,CCCNC(=O)CSc1nc(Cc2ccccc2)nc2ccccc12,-0.23%
4,COCCCNC(=S)N1CCCC(c2nc3cc(C)c(C)cc3[nH]2)C1 (stereo not given),12.7%
5,CC(=O)C1=C(O)C(=O)N(c2ccc(Br)cc2)C1c1ccc([N+](=O)[O-])cc1 (stereo not given),62.3% (active)
6,CCSc1ccccc1C(=O)NCc1ccc(OC)cc1,-0.68%
7,Cn1ccc(=Nc2ccc(NC(=O)c3ccc(N=c4ccn(C)c5ccc([N+](=O)[O-])cc45)cc3)cc2)cc1,2.76%
8,CCCCn1c(N)c(N(Cc2ccccc2OC)C(=O)COc2cc(C)ccc2Cl)c(=O)[nH]c1=O,4.71%
9,O=C(O)c1cccc2c1C(=O)N(C1CCCC1)C2,-3.11%
10,Cc1cccc(C)c1NC(=O)C1(C)c2cccc[n+]2CC(=O)N1Cc1cccs1 (stereo not given),1.93%
11,CCOC(OCC)c1ccc(/C=C\c2nccc(N)n2)cc1,2.83%
12,COc1cccc(C(=O)Nc2nc3ccc(S(C)(=O)=O)cc3s2)c1,7.38%
13,COc1cc(NC(=O)c2cc([N+](=O)[O-])ccc2Br)ccc1NC(=O)c1ccco1,-4.72%
14,C=CCN(c1ccccc1C(=O)NCC(=O)OCC)S(=O)(=O)c1ccc(C)cc1,-1.83%
15,CC(=O)Nn1cc2c(=O)n(C)c(=O)n(C)c2c1,1.7%
16,O=C(NNC(=S)NC(=O)c1cn(-c2ccccc2)nc1-c1ccccc1)c1ccncc1,12.3%
17,COc1ccccc1NC(=O)C1=C(C)NC(=O)NC1c1ccc(C)s1 (stereo not given),5.73%
18,O=C(Nc1nnc(Cc2ccc(Cl)cc2)s1)c1cccnc1,3.47%
19,O=C(N/N=C/c1ccco1)c1ccc(C(=O)N/N=C/c2ccco2)o1,86% (active)
20,Cc1cc(Br)ccc1NC(=O)c1cnc(N2CCN(c3ccccn3)CC2)c2ccccc12,20.2%
21,O=S(=O)(Nc1ncccn1)c1ccc(NS(=O)(=O)c2cccc(Cl)c2Cl)cc1,0.76%
22,C/C(CC1CC(C)(C)OC1=O)=N/Nc1nc(-c2ccccc2)cs1 (stereo not given),124% (active)
23,Nc1nnnn1/N=C/c1cccc(Br)c1,0.74%
24,COc1c(Cl)cc(C(=O)Nc2ccc(Cl)cn2)cc1Cl,67.2% (active)

row,Compound,activation
1,S=C1NC(c2ccccc2)=NCN1c1ccc(Br)cc1,1.57%
2,O=c1[nH]c(=S)[nH]c2[nH]c(=S)[nH]c12,0%
3,O=C(Nc1cccc(NC(=O)c2ccccc2[N+](=O)[O-])c1)c1ccccc1Cl,8.43%
4,O=C(O)CCCCCNc1ncnc2ccc(Br)cc12,4.84%
5,Cc1ccc(C)c(N2CCN(C(=O)Cn3ncn4cccc4c3=O)CC2)c1,49.4% (active)
6,Cc1noc(C)c1S(=O)(=O)N(C)C[C@H]1Oc2c(NC(=O)Nc3ccc4c(c3)OCO4)cccc2C(=O)N([C@H](C)CO)C[C@@H]1C,0.19%
7,C=CC1=C(C(=O)O)N2C(=O)[C@@H](NC(=O)/C(=N\OCC(=O)O)c3csc(N)n3)[C@H]2SC1,-1.86%
8,COc1ccc(NC(=O)COC(=O)c2n[nH]c3ccccc23)c(OC)c1,23.3%
9,Cc1cccc(N=C2NN=C(c3c[nH]c4ccccc34)CS2)c1,99.4% (active)
10,CCC(CO)Oc1cc(NC(=O)c2cccc3ccccc23)c2ncn(C(C)C)c2c1 (stereo not given),5.86%
11,CCOC(=O)c1cccc(NC(=O)c2ccc(F)cc2F)c1,5.88%
12,CC(=O)N1CSCC1C(=O)O (stereo not given),0.15%
13,COc1ccc(C(=O)NC(=S)Nc2ccc(Cl)cn2)cc1OC,5.66%
14,COCCNC(=O)c1ccc(S(=O)(=O)c2ccc(Cl)cc2)c(NC(C)=O)c1,5.01%
15,O=C(O)c1ccccc1-c1ccccc1C(=O)NCCc1ccccc1,-1.22%
16,CC(=O)N1CC(C)c2scc(C)[n+]2-c2ccccc21 (stereo not given),-2.51%
17,N#Cc1ccc(C(=O)Nc2cccc3cccnc23)c(F)c1,-3.07%
18,O=C(Nc1ccccc1Cl)c1ccccc1S(=O)(=O)c1ccccc1[N+](=O)[O-],2.48%
19,Cn1ncc2c(N3CCCCC3)nc(NCCCO)nc21,5.05%
20,COc1ccccc1-c1nnc(NC(=O)c2ccc3ncsc3c2)o1,48.6% (active)
21,CCn1c2ccccc2c2cc(CC(N)=O)ccc21,1.45%
22,CCCCSc1nnc(-c2ccc(C)cc2)o1,-1.09%
23,Cn1c(S(=O)(=O)O)nc2ccccc21,3.28%
24,COC(=O)c1ccc(C(=O)NC2CC(C)(C)Cc3c2cnn3-c2ccc(F)cc2)nc1 (stereo not given),-1.69%

row,Compound,activation
1,Cc1cc(C)cc(NC(=S)NCc2ccc(F)cc2)c1,4.28%
2,Cc1nn(-c2ccccc2)nc1C(=O)OCC(=O)N1CCCCC1C (stereo not given),4.35%
3,COc1ccccc1-c1nnc(SCC(=O)N2CC(C)CC(C)C2)o1 (stereo not given),29%
4,O=[N+]([O-])c1cccc(/C([O-])=C(/C(=S)Nc2ccccc2F)[n+]2ccccc2)c1,49.5% (active)
5,COc1ccc2oc(=O)cc(-c3cc4ccccc4o3)c2c1,18.4%
6,O=c1oc(-c2ccco2)nc2sc3c(c12)CCCCC3,5.12%
7,COc1ccc(C(=O)NC(=S)Nc2ccccc2N2CCN(S(C)(=O)=O)CC2)cc1OC,0.97%
8,CCN(CC)C(=O)COc1coc(CN2CCN(Cc3ccccc3)CC2)cc1=O,-1.36%
9,O=C1CCc2cc(S(=O)(=O)Nc3ccc(C(F)(F)F)cc3)cc3c2N1CC3,-2.33%
10,O=S(=O)(Nc1cc(S(=O)(=O)N2CCOCC2)ccc1N1CCCC1)c1cccs1,1.52%
11,CCCc1cc(=S)n2c([nH]c3ccccc32)c1C#N,63.8% (active)
12,COc1cccc(OC)c1C(=O)Nc1ccc(Cc2ccncc2)cc1,15.6%
13,CCOC(=O)CN1C(=O)C(=O)c2cc(C)ccc21,-0.46%
14,COc1ccc(NC(=O)C(CC(C)C)NS(=O)(=O)c2ccc3c(c2)CCN3C(C)=O)cc1OC (stereo not given),1.37%
15,COc1ccccc1CCNS(=O)(=O)c1cc2c3c(c1)C(C)C(=O)N3CCC2 (stereo not given),4.39%
16,CCOc1ccccc1CN1CCN(C2CCC2)CC1CCO (stereo not given),-2.26%
17,Cc1cccc(C(=O)Nc2nnc(Cc3c[nH]c4ccccc34)s2)c1,22.8%
18,Cc1ccc(C)c(NC(=O)COC(=O)CSc2ccccc2)c1,-0.94%
19,CCNC(=S)N(CCc1c(C)[nH]c2ccc(C)cc12)Cc1ccco1,59.4% (active)
20,COc1ccc(Nc2nc(-c3ccccc3)cs2)cc1,91.8% (active)
21,O=C(Nc1ccccc1C(=O)NCCCn1ccnc1)c1ccc(Cl)cc1Cl,20.3%
22,Cc1c(CN2CCC(n3nccc3NC(=O)CCc3ccccc3)CC2)cnn1C,1.39%
23,CCc1ccc(CNC(=O)CCc2nc(-c3cccs3)no2)cc1,4.73%
24,O=C(Nc1ccc(C(F)(F)F)cc1)c1cccc(-n2cnnn2)c1,102% (active)

row,Compound,activation
1,CCCCOc1ccc(CSC(=N)N)cc1[N+](=O)[O-],15%
2,Cc1ccc2c(Cl)c(C(=O)NCCCn3ccnc3)sc2c1,55.7% (active)
3,CCc1ccc2nc3sc(C(=O)Nc4nnc(CC)s4)c(N)c3cc2c1,0.59%
4,O=C(Nc1ncc2c(n1)-c1ccccc1OC2)c1ccc(Cl)cc1,37%
5,Cc1ccc2nc(SCc3cn4c(C)cc(C)nc4n3)[nH]c2c1,62.1% (active)
6,CC(C)c1ccc(C2C(C#N)=C(N)Oc3c2oc(CO)cc3=O)cc1 (stereo not given),1.15%
7,Fc1ccccc1OCCSc1nc2ccccc2o1,-9.22%
8,O=C(Nc1cc2c3c(c1)CC(=O)N3CCC2)c1ccccc1F,3.64%
9,O=C(COC(=O)c1ccc2c(c1)OCCO2)NCc1ccccc1Cl,-0.15%
10,Cc1cc(C)c(/C=C2\C(=O)Nc3ccccc32)[nH]1,47% (active)
11,CC(=O)NS(=O)(=O)c1ccc(NC(=O)/C=C/c2ccccc2Cl)cc1,7.35%
12,C#CCNc1ccc(C(=O)OCC)cc1,-1.69%
13,CCOC(=O)N1CCN(Cc2nc3ccc([N+](=O)[O-])cc3c(=O)n2-c2cccc(OC)c2)CC1,32.6%
14,COc1cccc(OC)c1C(=O)Nc1nnc(C(C)C)s1,15.7%
15,COc1ccc(C)cc1NC(=O)c1ccc(-c2ccc(C(C)=O)cc2)o1,40.5%
16,COc1cc(NC(=O)Nc2ccc(C)cc2)cc([N+](=O)[O-])c1,61.8% (active)
17,O=c1oc2c(Cl)cc(Cl)cc2cc1-c1nnc(Nc2ccccc2F)s1,10.5%
18,Cc1ccc(-c2nc(-c3ccncc3)no2)c(C)c1,3.29%
19,CCOc1ccc(/C=N/NC(=O)C(C)Sc2ccccn2)cc1OCC (stereo not given),4.44%
20,Cc1ccc(NC(=O)COC(=O)CNC(=O)c2ccc(Cl)cc2Cl)cc1S(=O)(=O)N1CCOCC1,-1.57%
21,CCCc1cc(=O)oc2c(C)c(OCC(=O)NCc3ccccn3)ccc12,65.7% (active)
22,O=[N+]([O-])c1ccc(F)cc1Oc1nc(-c2cccnc2)nc2ccccc12,62.5% (active)
23,O=C(COc1ccc([N+](=O)[O-])cc1)Nc1cccc(C(=O)Nc2ccccc2C(=O)O)c1,-3.04%
